Results: PubChem BioAssay (NCI)
About 83,000 compounds went through this panel and 20% of them were active in at least one assay; those are over-represented in the sample as a whole.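 Negative percent growth values reflect cell death: -40 means 40% of the cells present at the start died, and -100 means all died.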 A number with no mark means an inactive call. Active and inactive are the calls of the source. Rule for the calls: active = growth percent below 10; inactive = the rest.

Tested on: 786-0 renal
Test: NCI-60 one-dose screen, 48 h (100 = growth as untreated, 0 = no growth, -100 = all killed)
Conditions: 10 µM unless noted

Compound	growth
Cc1ccc(Cl)cc1Nc1nc(C(F)(F)F)ccc1C(=O)N/N=C/c1cccnc1	2.05% (active)
Fc1ccc(-c2nn(-c3ccccc3)cc2-c2nc3ccccc3o2)cc1	88.3%
CCOC(=O)C(=Cc1cccc(Br)c1)C(=O)OCC	47.4%
COc1cccc(NC(=O)Cn2cc(CN3CCN(c4ccnc5cc(Cl)ccc45)CC3)nn2)c1	99.2%
CCOC(=O)c1cc2c(=O)oc3ccccc3c2oc1=O	111%
O=C(Nc1cc(Cl)ccc1O)c1ccc(Nc2ccnc(C(F)(F)F)c2)cc1	49%
C=C(C)[C@@H]1CC[C@]2(C(=O)O)CC[C@]3(C)[C@H](CC[C@@H]4[C@@]5(C)C[C@@H](Cc6cn(CCO[C@@H]7O[C@H](COC(C)=O)[C@H](OC(C)=O)[C@H](OC(C)=O)[C@H]7OC(C)=O)nn6)[C@H](O)C(C)(C)[C@@H]5CC[C@]43C)[C@@H]12	78.9%
CC(C)CCC[C@@H](C)[C@H]1CC[C@H]2[C@@H]3CC=C4C[C@@H](C(C(=O)O)C(=O)O)CC[C@]4(C)[C@H]3CC[C@]12C	-58.6% (active)
O=S(=O)(Nc1ccc(Cl)cc1)c1ccc(-c2cnc(C3CC3)o2)cc1	41.1%
C#CCOc1ccc2ncnc(Nc3ccc(NC(=O)CCl)cc3)c2c1	-65.3% (active)
CCOC(=O)C1=C(NC)OCC1=O	106%
COC(=O)c1c2c(c(C)[n+]([O-])c1C)C(=O)C=C(NCc1ccc(Br)cc1)C2=O	-8.26% (active)
CCN(CC)CCOc1ccc(-c2c(-c3ccccc3)c(=O)oc3ccccc23)cc1	85%
Nc1nc(=S)c2ncn(C3OC(COP(=O)(O)O)C(O)C3O)c2[nH]1 (configuration not stated)	22.9%
COc1ccc(/C=N/NC(=O)CCN2c3ccccc3Sc3ccccc32)cc1	91.5%
c1cnc2[nH]cc(-c3csc(-c4cn(CCCN5CCOCC5)c5ccccc45)n3)c2c1	28.4%

Compound	growth
S=C1CCSC(=S)N1CCCN1C(=S)CCSC1=S	44.9%
COc1ccc(C(=O)Nc2ncc(Cc3ccc(F)cc3)s2)cc1	27.8%
C=C1C(=O)O[C@H]2[C@H]1CC/C(COC(=O)NCc1cc[nH]c1)=C\CC[C@@]1(C)O[C@@H]21	49.5%
CN(C)CCCC1(c2ccc(F)cc2)OCc2cc(-c3cccc4[nH]ccc34)ccc21 (configuration not stated)	37%
COC(C(=O)[C@@H](O)[C@@H](C)O)[C@@H]1Cc2cc3cc(O[C@H]4C[C@@H](O[C@H]5C[C@@H](O)[C@H](O)C(C)O5)[C@H](O)C(C)O4)c(C)c(O)c3c(O)c2C(=O)[C@H]1O[C@H]1C[C@@H](O[C@H]2C[C@@H](O[C@H]3C[C@@H](O)[C@H](OC)C(C)O3)[C@@H](O)C(C)O2)[C@H](O)C(C)O1 (some centres not stated)	4.65% (active)
CCNc1cc(-c2cccc(OC(F)(F)F)c2)nc2ccc(N3CCCC3)cc12	-18.4% (active)
CCNc1nc(-c2ccc(Cl)c(OC)c2)c(-c2ccnc(NCCCNS(=O)(=O)c3ccc(Cl)cc3)n2)s1	54.3%
Cc1nc2c(=O)[nH]c(SCC(=O)Nc3cccc(F)c3)nc2[nH]c1=O	103%
Cc1ccc(-c2nc3nc(-c4ccc(F)cc4)nc(N4CCNCC4)c3o2)cc1	-92.8% (active)
O=C(/C=C(/C=C/c1cccc2[nH]ccc12)OB(F)F)/C=C/c1cccc2[nH]ccc12	-60.1% (active)
Oc1c(Cl)cc(Cl)c2ccc(Cn3cc(-c4cc(C(F)(F)F)cc(C(F)(F)F)c4)nn3)nc12	97.3%
CC[C@@H](C(=O)[C@@H](C)[C@@H](O)[C@H](C)[C@@H]1O[C@@H]([C@@H](CC)C(=O)NCCc2ccc(F)cc2)CC[C@@H]1C)C1O[C@]2(C=CC(=O)[C@]3(CC[C@@](C)([C@H]4CC[C@](O)(CC)[C@H](C)O4)O3)O2)[C@H](C)C[C@@H]1C (some centres not stated)	50.3%
c1cc2[nH]ncc2cc1-c1nc2ccc3[nH]ncc3c2c2c1CCCC2	19.7%
C#CCOc1cccc(Nc2ncnc3c(NC(=O)C=C)cccc23)c1	14%
N#Cc1cnc(NCCc2ccncc2)nc1-n1cnc2ccccc21	40.3%
CCOC(=O)c1c(NC(=O)c2ccc(C(C)C)cc2)sc2c(CN(C)C)c(O)ccc12	-50.5% (active)
